Test results taken from PubChem BioAssay (NCATS).
Several values for one entry are separate records, joined by “and”; a condition that tells them apart may be missing. Equal entries are not always repeated. Inconclusive results are not listed. Entries that show only a call come without a potency. Activity calls are given as the source filed them. The call rests on the fitted dose curve.

What was measured:
[1] = Cytotoxicity counterscreen for inhibitors of SARS-CoV-2 cell entry (AID 1645845); further: nearly all actives have a fitted effect of over 50% in size
Procedure, shortened: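 ATP-content luminescence (ATPLite 1step, 15 min RT) read after 48 h compound exposure of Expi293F cells stably expressing human ACE2; normalized to cells-only wells and media-only wells.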

[2] = Primary qHTS to identify inhibitors of SARS-CoV-2 cell entry (AID 1645846); details: activity change, negative = inhibition: at 57.1 µM (top of the series) unless noted; further: nearly all actives have a fitted effect of over 45% in size
Procedure, shortened: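 Luminescence readout (Bright-Glo luciferase) 48 h after pseudoparticle addition. HEK293-ACE2 cells, 1500/well; compound pre-incubation 1 h; Normalized to spike PP and bald PP.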
Potency means the concentration at half of the fitted maximal effect.

Row | SMILES | Potency [1] | activity change, negative = inhibition [2] | Potency [2]
1 | Fc1ccc([C@@H]2CCNC[C@H]2COc2ccc3c(c2)OCO3)cc1 | inactive | -4.22% | –
2 | CC(C)C1CCC(C(=O)N[C@H](Cc2ccccc2)C(=O)O)CC1 (some centres not stated) | inactive | 2.32% and -12.7% | –
3 | COc1cc(NC(C)CCCN)c2ncccc2c1 (configuration not stated) | inactive | 2.06% | –
4 | CC(=O)SC[C@@H](C)C(=O)N1CCC[C@H]1C(=O)N[C@@H](Cc1ccccc1)C(=O)O | inactive | -7.21% | –
5 | O=C1CCC(N2C(=O)c3ccccc3C2=O)C(=O)N1 (configuration not stated) | inactive | -0.562% and -0.309% | –
6 | C[C@@H](O)[C@H]1C(=O)N2C(C(=O)O)=C(S[C@@H]3CN[C@H](CNS(N)(=O)=O)C3)[C@H](C)[C@H]12 | inactive | -25.7% | –
7 | CC(C)c1c(C(=O)Nc2ccccc2)c(-c2ccccc2)c(-c2ccc(F)cc2)n1CC[C@@H](O)C[C@@H](O)CC(=O)O | inactive | -13% | –
8 | CCOC(=O)[C@H](CCc1ccccc1)N[C@@H](C)C(=O)N1Cc2cc(OC)c(OC)cc2C[C@H]1C(=O)O | inactive | -29.2% | –
9 | NC(=O)c1cn(Cc2c(F)cccc2F)nn1 | inactive | – | inactive
10 | COC(=O)C(c1ccccc1Cl)N1CCc2sccc2C1 (configuration not stated) | inactive | – | inactive
11 | Nc1nc(=S)c2[nH]cnc2[nH]1 | 7.94 µM (active) | – | 14.1 µM (active)
12 | CCCCCOC(=O)Nc1nc(=O)n([C@@H]2O[C@H](C)[C@@H](O)[C@H]2O)cc1F | inactive | – | inactive
13 | NS(=O)(=O)c1cc2c(cc1C(F)(F)F)NCNS2(=O)=O | inactive | – | inactive
14 | Cc1cccc(Nc2ccccc2C(=O)O)c1C | inactive | – | inactive
15 | O[C@@H]1CO[C@H]2[C@@H]1OC[C@@H]2O | inactive | – | inactive
16 | Cc1ccsc1C(=CCCN1CCC[C@@H](C(=O)O)C1)c1sccc1C | inactive | -13.3% | –
17 | COc1ccc(OC)c(C(O)CNC(=O)CN)c1 (configuration not stated) | inactive | -24% | –
18 | C[C@H]1O[C@H](O[C@H]2[C@H](O)[C@@H](O)[C@@H](O[C@H]3[C@H](O)[C@@H](O)[C@H](O)O[C@@H]3CO)O[C@@H]2CO)[C@H](O)[C@@H](O)[C@@H]1N[C@H]1C=C(CO)[C@@H](O)[C@H](O)[C@H]1O | inactive | – | inactive

Row | SMILES | Potency [1] | activity change, negative = inhibition [2] | Potency [2]
19 | CC(N)C12CC3CC(CC(C3)C1)C2 (configuration not stated) | inactive | -7.42% | –
20 | CC(=O)OCC(CCn1cnc2cnc(N)nc21)COC(C)=O | inactive | -14.3% and -5.75% | –
21 | CO/N=C(\C(=O)N[C@@H]1C(=O)N2C(C(=O)O)=C(CSc3nc(=O)c(O)nn3C)CS[C@H]12)c1csc(N)n1 | inactive | – | inactive
22 | CCCCS(=O)(=O)N[C@@H](Cc1ccc(OCCCCC2CCNCC2)cc1)C(=O)O | inactive | – | inactive
23 | CC[C@@H](CO)NCCN[C@@H](CC)CO | inactive | -13.9% | –
24 | CCOC(=O)Nc1ccc2c(c1)N(C(=O)CCN1CCOCC1)c1ccccc1S2 | inactive | -15.7% | –
25 | O=C1c2cccc3c2[C@H](CCC3)CN1[C@@H]1CN2CCC1CC2 | inactive | – | inactive
26 | CCCCC1=NC2(CCCC2)C(=O)N1Cc1ccc(-c2ccccc2-c2nn[nH]n2)cc1 | inactive | – | inactive
27 | Cn1cnc2c(F)c(Nc3ccc(Br)cc3Cl)c(C(=O)NOCCO)cc21 | inactive | -32.9% | –
28 | Cn1ccc2cc3c(cc21)CCN3C(=O)Nc1cccnc1 | inactive | -18.3% | –
29 | CCCN(CCC)CCc1cccc2c1CC(=O)N2 | inactive | – | inactive
30 | CN(C)/N=N/c1nc[nH]c1C(N)=O | inactive | – | inactive
31 | O=c1n(CCCN2CCN(c3cccc(Cl)c3)CC2)nc2ccccn12 | inactive | -23.8% | –
32 | C1N2CN3CN1CN(C2)C3 | inactive | – | inactive
33 | Cc1nc(-c2ccc(OCC(C)C)c(C#N)c2)sc1C(=O)O | inactive | – | inactive
34 | CCC1(c2ccccc2)C(=O)NCNC1=O | inactive | -9.71% | inactive
35 | CCCC(CCC)C(=O)O | inactive | -12.6% | inactive
